DT40 TDP1 no CPT: qHTS for Inhibitors of human tyrosyl-DNA phosphodiesterase 1 (TDP1): qHTS in cells in absence of CPT; DT40 Tdp1-/- hTDP1 cells, no CPT, ATP luminescence, 48 h; Potency, µM (doses to about 46.2 µM), without a hit: at the top dose activity change, negative = growth inhibition, actives largely listed as inhibitors; hit rate 15% among 420,000; also: potency is read from the fitted curve at half-maximal effect; nearly all actives have a fitted effect of over 55% in size
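Luminescent ATP content (CellTiter-Glo) served as the growth readout. Knockout chicken DT40 cells expressing human TDP1 were exposed to compounds without camptothecin for a minimum 48 hr at 37 °C.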
IL1B secr inh: inhibitors of inflammasome signaling (IL-1 beta secretion); THP-1 LPS/ATP IL-1B secretion, AlphaLISA, 16 h; stronger effect = lower value; activity change, % at 57.5 µM; hit rate 4.7% among 360,000; in the data active = activity change below about -50%; inconclusive = mostly about -30% to -49%
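THP-1 cells pretreated 1 hr with compounds (up to 57.5 uM final), then stimulated with LPS (250 ng/mL final) plus ATP (1.25 mM final); secreted IL-1B measured by AlphaLISA after 16 hr, decreased signal indicating inhibition.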
HT1080 IDH1KD tx: toxicity to HT-1080 IDH1 knockdown cells (counter line); HT-1080 IDH1 knockdown viability, ATP luminescence, 48 h; Potency, µM (titrated, usually from 46.1 µM), for the others: at the highest dose activity, negative = toxicity, hits mostly cytotoxic; hit rate 2% among 360,000; AID 686971;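 also: potency is read from the fitted curve at half-maximal effect; 0% = DMSO wells and -100% = cell-free medium wells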
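Luminescent ATP read-out (CellTiter-Glo, 10 min at room temperature) after 48 h compound exposure at 37 °C gave viability of IDH1-knockdown HT-1080 cells. Activity was normalised to DMSO and cell-free wells, then fitted as concentration-response curves.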
DT40 TDP1 CPT: DT40-hTDP1 cell growth loss with CPT; chicken DT40 Tdp1-/-;hTDP1 cells + 20 nM CPT, ATP luminescence, 48 h; Potency, µM (doses to about 46.2 µM), inactives show top-dose activity change, negative = growth inhibition, actives largely listed as inhibitors; hit rate 12% among 420,000; also: potency is read from the fitted curve at half-maximal effect; nearly all actives have a fitted effect of over 55% in size
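Chicken DT40 Tdp1-/- cells stably complemented with human TDP1 were seeded at 400 cells/well in medium containing 20 nM camptothecin, exposed to pin-transferred compounds, and grown at 37 °C for at least 48 hr. Viability was read as ATP luminescence.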
HT1080-NT tox: kills 2HG-producing HT-1080-NT fibrosarcoma cells. AID 686970. HT-1080-NT fibrosarcoma viability, CellTiter-Glo ATP luminescence, 48 h. hit rate 1.6% among 360,000. Potency, µM (top dose mostly 46.1 µM), without a hit: at the highest dose activity, negative = less viability, actives largely listed as cytotoxic;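 also: NT is the 2HG producing partner of a matched IDH1 knockdown line; potency is read from the fitted curve at half-maximal effect; 0% = DMSO-treated cells and -100% = media-only wells without cells; nearly all actives have a fitted effect of over 55% in size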
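Read-out is CellTiter-Glo luminescence after 10 minutes at room temperature, following 48 hours' compound treatment of HT-1080-NT cells (750 cells/well, RPMI, 5% FBS, 37 degrees C).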
Active calls of the source: *; [ ] = remark or other dose. In the library only some 19% were active in any assay of this set; here they are far more common. Unless noted, calls follow the shape of the dose curve; as a rule, active = well fitted curve in the direction sought with a large enough effect; inconclusive = small, poorly fitted or top-dose-only effect, or another doubt; inactive = no such curve, though single readings can be large; an effect the other way counts as inactive or inconclusive. Unless noted, % is scaled to controls: 0 for no effect and ±100 for the full control effect.

Screening COc1ccc(C(=O)C2CCCN(Cc3cccn3-c3ccc(Cl)cn3)C2)c(OC)c1 (stereo not given) returned DT40 TDP1 no CPT 20.6µM*, HT1080 IDH1KD tx 18.4µM*, DT40 TDP1 CPT 13µM* and HT1080-NT tox 16.4µM*.
CN(C)CCCN(Cc1ccccc1)C(=S)NCc1ccccc1 was read as DT40 TDP1 no CPT inconclusive, IL1B secr inh -20.8, HT1080 IDH1KD tx -8.3%, DT40 TDP1 CPT -24.5% and HT1080-NT tox -1.3%.
Screening CCc1nc2c(OCc3ccc(C#N)cc3)cccn2c1N(C)C(=O)c1cccs1 returned DT40 TDP1 no CPT -20.6%, IL1B secr inh -19.0, HT1080 IDH1KD tx -3.6%, DT40 TDP1 CPT -12.6% and HT1080-NT tox 1.9%.
`CCc1cc2c(=O)c(-c3cnn(-c4ccccc4)c3)c(C)oc2c(CN2CCCCC2)c1O` gave DT40 TDP1 no CPT 25.9µM*, IL1B secr inh -14.1, HT1080 IDH1KD tx inconclusive, DT40 TDP1 CPT inconclusive and HT1080-NT tox inconclusive.
Screening CCOc1ccccc1NC(=O)Cn1ncc2c(=O)oc3ccc(C)cc3c21 returned DT40 TDP1 no CPT -14.0% and DT40 TDP1 CPT -5.2%.
COc1ccc(OCC(=O)Nc2ccc(S(=O)(=O)N(C)c3ccccc3)cc2)cc1 was read as DT40 TDP1 no CPT 0.0%, IL1B secr inh -3.8, HT1080 IDH1KD tx 5.5%, DT40 TDP1 CPT -12.8% and HT1080-NT tox 7.4%.
`Cc1ccc(Cn2nnnc2CN2CCC(NC(=O)c3ccc(Br)cc3)CC2)cc1` gave DT40 TDP1 no CPT 18.4µM*, IL1B secr inh -4.5, HT1080 IDH1KD tx 0.1%[9.24 µM], DT40 TDP1 CPT inconclusive and HT1080-NT tox -3.2%.
`c1cc2c3c(cccc3c1)NC(c1ccc3c(c1)OCO3)N2` gave DT40 TDP1 no CPT inconclusive, IL1B secr inh 10.9, HT1080 IDH1KD tx 0.9%, DT40 TDP1 CPT 23.1µM* and HT1080-NT tox -10.3%.
CN(C)C(=S)Oc1ccccc1C1(C)OCCO1 was read as DT40 TDP1 no CPT 2.4%, IL1B secr inh -15.7, HT1080 IDH1KD tx 4.2%, DT40 TDP1 CPT 9.1% and HT1080-NT tox 5.7%.
Screening Cc1cc(S(=O)(=O)N2CCC(NC(=O)C34CC5CC(CC(C5)C3)C4)CC2)ccc1-n1cnnn1 returned DT40 TDP1 no CPT inconclusive, IL1B secr inh 19.9, HT1080 IDH1KD tx 2.8%, DT40 TDP1 CPT inconclusive and HT1080-NT tox -1.1%.
For COC(=O)N1CCC[C@@]2(CCN(Cc3cc(C(F)(F)F)cc(C(F)(F)F)c3)C2)C1 the results were DT40 TDP1 no CPT 0.7% and DT40 TDP1 CPT 10.0%.
C=CCOc1ccc(/C=C2/C(=O)ON=C2C)cc1OC was read as DT40 TDP1 no CPT inconclusive, IL1B secr inh -97.1*, HT1080 IDH1KD tx -9.2%, DT40 TDP1 CPT inconclusive and HT1080-NT tox inconclusive.
Screening C#CCNCCS(=O)(=O)N(Cc1ccc(Br)cc1)[C@@H](CC(C)C)C(=O)O returned DT40 TDP1 no CPT -22.6%, IL1B secr inh 48.3, HT1080 IDH1KD tx 0.1%, DT40 TDP1 CPT -4.2% and HT1080-NT tox 11.7%.
`Cc1ccccc1OCC(=O)Nc1ccc2[nH]c(=O)sc2c1` gave DT40 TDP1 no CPT 16.4µM* and DT40 TDP1 CPT inconclusive.
Screening COCCCNC(=O)c1ccc2c(c1)nc(C)n2-c1cccc(C)c1 returned DT40 TDP1 no CPT -27.1%, IL1B secr inh -11.8, HT1080 IDH1KD tx -6.5%, DT40 TDP1 CPT 0.0% and HT1080-NT tox -2.1%.
For CSc1ccc(/C=C/c2ccc3cccc(O)c3n2)cc1 the results were DT40 TDP1 no CPT 20.6µM*, IL1B secr inh 20.4, HT1080 IDH1KD tx inconclusive, DT40 TDP1 CPT 16.4µM* and HT1080-NT tox inconclusive.
Screening CNc1ccccc(-c2ccc3ccccc3n2)c1=O returned DT40 TDP1 no CPT 23.1µM*, IL1B secr inh -2.9, HT1080 IDH1KD tx -5.6%, DT40 TDP1 CPT inconclusive and HT1080-NT tox -7.1%.
`Cc1ccc(C(=O)NCc2cccs2)cc1S(=O)(=O)N1CCCCC1` gave DT40 TDP1 no CPT -17.5%, IL1B secr inh 1.1, HT1080 IDH1KD tx -0.1%, DT40 TDP1 CPT 0.1% and HT1080-NT tox -4.0%.
For CCCCOc1ccc(C(=O)NNC(=O)c2cnccn2)cc1OC the results were DT40 TDP1 no CPT 20.6µM*, IL1B secr inh -73.3*, HT1080 IDH1KD tx inconclusive, DT40 TDP1 CPT 8.2µM* and HT1080-NT tox inconclusive.
Cc1ccc2c(c1)c(/C=C/c1cc[n+](C)cc1)c(C)n2C was read as DT40 TDP1 no CPT 0.411µM*, IL1B secr inh -62.7*, HT1080 IDH1KD tx inconclusive, DT40 TDP1 CPT 0.517µM* and HT1080-NT tox inconclusive.
For CCOC(=O)CSc1nc2ccc(NC(C)=O)cc2s1 the results were DT40 TDP1 no CPT -16.2%, IL1B secr inh -7.2, HT1080 IDH1KD tx 15.5%, DT40 TDP1 CPT -0.9% and HT1080-NT tox 13.3%.
COc1cccc(NC(=O)C2CCN(S(=O)(=O)c3ccc4c(c3)C(C)(C)C(=O)N4C)CC2)c1 was read as DT40 TDP1 no CPT inconclusive, IL1B secr inh 17.0, HT1080 IDH1KD tx -2.6%, DT40 TDP1 CPT 3.1% and HT1080-NT tox 2.4%.
Screening COc1ccc(-c2nc(-c3ccccc3)c(-c3cccs3)[nH]2)cc1OC returned DT40 TDP1 no CPT 14.6µM*, IL1B secr inh inconclusive, HT1080 IDH1KD tx 11.7%[9.24 µM], DT40 TDP1 CPT 18.4µM* and HT1080-NT tox inconclusive.
For Cc1ccc(C)c(C(=O)CSc2nc3cc(C(=O)NC4CCCC4)ccc3c(=O)n2CC2CCCO2)c1 (stereo not given) the results were DT40 TDP1 no CPT 8.2µM* and DT40 TDP1 CPT 18.4µM*.
`CC(C)CN(C(=O)c1cccc(S(=O)(=O)N2CCN(C)CC2)c1)C1CCS(=O)(=O)C1` (stereo not given) gave DT40 TDP1 no CPT 7.4%, IL1B secr inh -1.9, HT1080 IDH1KD tx 5.7%, DT40 TDP1 CPT 8.1% and HT1080-NT tox 1.3%.
COc1cc(C(=O)NC(=S)Nc2ccc(N3CCCC3)cc2)cc(OC)c1OC was read as DT40 TDP1 no CPT -23.3%, IL1B secr inh 13.8, HT1080 IDH1KD tx 16.1%, DT40 TDP1 CPT -13.3% and HT1080-NT tox 15.2%.

Compound activity from PubChem BioAssay.
